Screening data from PubChem.
Only some compounds are listed: those with a hit (about 12% of all), similar ones and a draw of the others.
JMJD2A Tudor = qHTS Assay for Inhibitors of JMJD2A-Tudor Domain; AlphaScreen JMJD2A-Tudor / H3K4me3 peptide binding; Potency, µM (series often up to 114 µM), usual class: inhibitors; 390,000 compounds, 4.4% hits; AID 504339, 2011; further: nearly all actives have a fitted effect of over 50% in size
L3MBTL1 block = qHTS Assay for the Inhibitors of L3MBTL1; Lethal(3)malignant brain tumor-like protein 1 (Homo sapiens), Q9Y468; AID 485360, 2010; 230,000 compounds, 0.66% hits; Potency, µM (doses to about 57.1 µM), most hits filed as inhibitors; AlphaScreen L3MBTL1–H3K9me1 peptide binding; further: nearly all actives have a fitted effect of over 60% in size
Target sequence (Q9Y468 whole entry, looked up): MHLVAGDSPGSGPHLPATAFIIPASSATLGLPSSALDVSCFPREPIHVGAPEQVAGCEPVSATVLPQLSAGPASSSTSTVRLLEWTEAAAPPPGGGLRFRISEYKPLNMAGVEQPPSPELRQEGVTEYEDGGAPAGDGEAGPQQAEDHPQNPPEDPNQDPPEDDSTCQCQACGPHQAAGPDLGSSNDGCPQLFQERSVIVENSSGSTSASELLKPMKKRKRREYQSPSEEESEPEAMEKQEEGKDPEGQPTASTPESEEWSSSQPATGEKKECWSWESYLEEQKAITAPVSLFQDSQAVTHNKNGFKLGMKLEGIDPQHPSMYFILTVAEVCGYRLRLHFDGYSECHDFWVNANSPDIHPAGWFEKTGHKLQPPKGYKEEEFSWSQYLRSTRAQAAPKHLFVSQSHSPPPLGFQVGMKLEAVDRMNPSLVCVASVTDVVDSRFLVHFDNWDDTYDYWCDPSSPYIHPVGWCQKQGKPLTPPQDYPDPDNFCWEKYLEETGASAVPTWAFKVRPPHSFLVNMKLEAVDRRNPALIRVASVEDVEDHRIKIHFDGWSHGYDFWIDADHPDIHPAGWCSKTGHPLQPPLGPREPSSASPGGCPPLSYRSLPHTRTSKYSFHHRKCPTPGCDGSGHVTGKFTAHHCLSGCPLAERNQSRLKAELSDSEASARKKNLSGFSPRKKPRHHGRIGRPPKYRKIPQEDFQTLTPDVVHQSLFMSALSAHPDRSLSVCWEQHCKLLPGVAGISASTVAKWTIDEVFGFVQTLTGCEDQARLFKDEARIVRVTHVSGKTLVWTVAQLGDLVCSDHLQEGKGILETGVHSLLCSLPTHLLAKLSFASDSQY
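L3MBTL1 50 nM + b-AHA-H3(1-15)K9me1 75 nM, 30 min RT; compound added, 30 min RT; streptavidin donor/Ni-chelate acceptor beads 10 ug/mL each final, 30 min RT dark; AlphaScreen read.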
G9a inh = qHTS Assay for Inhibitors of Histone Lysine Methyltransferase G9a; Histone-lysine N-methyltransferase EHMT2 (Homo sapiens), Q96KQ7; G9a H3K9 monomethylation, AlphaScreen, 2 h; Potency, µM (top dose mostly 102 µM), most hits filed as inhibitors; 350,000 compounds, 8.8% hits; AID 504332, 2011; further: nearly all actives have a fitted effect of over 75% in size
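Chemiluminescent proximity detection of H3K9 monomethylation, read after 10 min bead incubation in the dark. Reaction: 20 nM G9a, 500 nM biotin-H3K9 peptide, 20 uM SAM cofactor, 2 h, room temperature, following 15 min enzyme-compound preincubation.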
HP1b chromo inh = HTS for Inhibitors of HP1-beta Chromodomain Interactions with Methylated Histone Tails; Chromobox protein homolog 1 (Homo sapiens), P83916; AlphaScreen HP1-beta / biotin-H3K9me3 peptide binding; Potency, µM (titrated, usually from 114 µM), most hits filed as inhibitors; 390,000 compounds, 0.56% hits; AID 540317, 2011; further: nearly all actives have a fitted effect of over 70% in size
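HP1-beta protein (50 nM final) preincubated 30 min at room temperature with biotinylated H3(1-18)K9me3 peptide (50 nM) in PBS pH 7.4, 0.01% Tween-20, then compound added for 30 min. AlphaScreen streptavidin donor/nickel chelate acceptor beads (10 ug/mL final), 30 min dark, luminescence read.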
Sfp inh = qHTS Assay for Inhibitors of Bacillus subtilis Sfp phosphopantetheinyl transferase (PPTase) | 4'-phosphopantetheinyl transferase ffp (Bacillus subtilis), Q9F4F7 | Biochemical Sfp PPTase activity, qHTS | Potency, µM, usual class: inhibitors | 310,000 compounds, 3.5% hits | AID 1490, 2009;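 further: the enzyme is Sfp with the accession as filed and its product quenches rhodamine fluorescence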
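Fluorescence-quenching assay: 15 nM Sfp-PPTase preincubated 15 min at room temperature with compound, then 5 uM rhodamine-CoA and 12.5 uM BHQ-2-labelled YbbR peptide added. Fluorescence (ex 525/em 598 nm) read at start and after 30 min; difference gives rate.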
BAZ2B block = qHTS Assay for Inhibitors of BAZ2B. Bromodomain adjacent to zinc finger domain protein 2B (Homo sapiens), Q9UIF8. AlphaScreen BAZ2B-H3K14Ac peptide displacement. Potency, µM (top dose mostly 114 µM), usual class: inhibitors. 360,000 compounds, 4.4% hits. AID 504333, 2011; further: nearly all actives have a fitted effect of over 60% in size
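BAZ2B 50 nM plus b-H3(5-23)K14Ac 50 nM, PBS pH 7.4/0.01% Tween-20, 30 min RT; compound added (max 110 uM), 30 min RT; streptavidin donor/Ni-chelate acceptor beads 10 ug/mL final, 20 min dark; AlphaScreen read.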
Hits are given with their value; n = inactive; u = inconclusive; x = no result given; [ ] = remark or other dose. The call rests on the fitted dose curve; in most records, active means well fitted curve in the direction sought with a large enough effect; inconclusive means small, poorly fitted or top-dose-only effect, or another doubt; inactive means no such curve, though single readings can be large; an effect the other way counts as inactive or inconclusive.

SMILES | JMJD2A Tudor | L3MBTL1 block | G9a inh | HP1b chromo inh | Sfp inh | BAZ2B block
CCCC(=O)N1CCc2cc(-c3nc(N)sc3C)ccc21 | n | n | 40µM | n | n | n
CCN(CC)CCNC(=O)c1ccc(NC(=O)C2CC(=O)N(c3ccc4c(c3)OCCO4)C2)cc1 (stereo unspecified) | n | n | 40µM | n | x | n
Cc1occc1C(=O)N1CCCC(Nc2ccc(C(C)C)cc2)C1 (stereo unspecified) | u | x | 40µM | n | n | u
COc1ccccc1-c1nc2s/c(=C\c3cccs3)c(=O)n2n1 | n[11.4 µM] | x | 2.8µM | n | n | n
Cc1ccc(NC(=O)CSc2nnc(-c3ccccc3Br)o2)cc1C | n | n | 10µM | n | n | n
COc1ccc(S(=O)(=O)N(C)C)cc1NC(=O)CN1C(=O)NC2(CCCC2)C1=O | n | x | u | n | n | n
COc1ccc(-c2nc3ccccc3nc2-c2ccccc2)cc1OC | n | n | n | n | n | n
CCOC(=O)c1c(C)oc2c1c(C(c1cccnc1)N1CCN(C)CC1)c(O)c1ccccc12 (stereo unspecified) | x | x | u | x | n | u
Cc1ccc(NS(=O)(=O)c2ccccc2F)cc1S(=O)(=O)N1CCCCC1 | n | n | n[2.33 µM] | n | x | n
CCOC(=O)c1c(-c2ccc(-c3ccccc3)cc2)csc1NC(=O)CCN1CCOCC1 | u | n | u | n | n | n
COC(=O)c1cccnc1-n1c(=O)c2cccnc2n(CC(=O)Nc2cccc(C)c2)c1=O | n | x | n | n | x | n
CC(=O)c1ccc(-c2nc3ccccc3n2C)o1 | n | n | n[12.7 µM] | n | 40µM | n
O=c1nc2ccc(Cl)cn2c2ccc(S(=O)(=O)N3CCOCC3)cc12 | n | x | u | n | n | n
O=C(O)CC(NNC(=O)c1ccccc1)C(=O)Nc1cccc([N+](=O)[O-])c1 (stereo unspecified) | u | x | 50.1µM | n | n | u
COC(=O)C1Cc2c([nH]c3ccccc23)C(C)N1 (stereo unspecified) | u | n | 20µM | n | n | n
O=C(O)c1ccc2c(c1)ncn2C1CCCCCC1 | u | x | n | n | 89µM | n
O=C(COC(=O)c1cc(=O)[nH]c2ccccc12)Nc1nc(-c2ccc(F)cc2)cs1 | n[11.4 µM] | x | x | n | x | x
CCC(=O)Nc1sc(Cc2ccc3c(c2)OCO3)c(C)c1C(N)=O | n | x | 10µM | n | 39.8µM | n
Fc1ccc(-n2c(Cn3nnc4ccccc43)n[nH]c2=S)cc1 | 17.8µM | n | x | n | n | u
COc1ccc(Br)c(C(=O)Nc2cc3c(cc2N2CCCCC2)n(C)c(=O)c(=O)n3C)c1 | n | x | n | n | x | n
CCOc1ccc(/C=N/n2c(C3CCCCC3)n[nH]c2=S)cc1 | u | x | 28µM | n | u | n
COc1cc(/C=C2/C(=O)ON=C2C)cc(Cl)c1O | n | x | 35µM | n | n | 56µM
Cc1cc2c(s1)c1cnn(Cc3cccc(F)c3F)c(=O)c1n2C | n | x | x | x | x | x
O=C(Nc1ccc(Cl)cc1)C1CCN(C(=O)c2cccs2)CC1 | n | x | n | n | n | n
COc1cc(-c2n[nH]c(=S)n2/N=C/c2cccn2C)cc(OC)c1OC | 1.3µM | x | u | u | u | u
SMILES | JMJD2A Tudor | L3MBTL1 block | G9a inh | HP1b chromo inh | Sfp inh | BAZ2B block
O=S(=O)(O)c1ccc(NN=Cc2ccccc2O)cc1 | 100µM | x | x | n | x | x
CCOC(=O)NC1(Nc2ccc(C)cc2)Oc2ccccc2O1 | u | n | u | u | 35µM | n
COc1ccc(NC(=O)c2c(C)oc3ccc(O)c(CN4CCOCC4)c23)cc1 | n | x | n | n | x | n
CC1CN(C(=S)Nc2ccc(Cl)cc2)CC(C)O1 (stereo unspecified) | n | n | n | n | n | n
c1ccc(Nc2ncnc3[nH]ncc23)cc1 | n | x | 50µM | n | n | n
CCOc1ccc(CCNC(=O)c2cnc(C)cn2)cc1OCC | n | x | n | n | n | n
Fc1ccc(C(Nc2ccccn2)c2c[nH]c3ccccc23)cc1 (stereo unspecified) | u | n | 39.8µM | n | n | n
CCN(CC)CCNC(=S)Nc1ccc2nc(N3CCCC3)cc(C)c2c1 | n | x | 45µM | n | u | x
Cc1ccc(NC(=O)c2cc(-c3cc(C)c(C)cc3O)n[nH]2)cc1C | n | x | n | n | n | n
Cn1cccc1C(=O)N1CCC2(CC1)CCN(c1ccccc1)CC2 | x | x | n[12.7 µM] | x | n | x
CCOC(=O)c1[nH]c(C)c(C(=O)N2CCc3c([nH]c4ccccc34)C2c2ccccn2)c1C (stereo unspecified) | u | u | n[0.501 µM] | n | n | 50.1µM
Cc1cc(C)c(C(=O)CSc2nnc(N)s2)cc1C | n[11.4 µM] | n | u | n | n | n
CCCCOc1ccc(C(=O)Oc2cccnc2)cc1 | n | x | n | n | n | n
CCC(CC)c1nnc(NC(=O)c2cc(C(=O)OC)cc([N+](=O)[O-])c2)s1 | n | n | 8.9µM | n | 45µM | n
Cc1ccc(CNC(=O)c2ccc(N3CCCC3)c(NC(=O)Nc3ccc(C)cc3)c2)cc1 | n | x | n | n | x | n
Cc1cc(C)c(-n2c(SCc3nc4ccccc4s3)n[nH]c2=O)c(C)c1 | n | x | n | n | n | n
COc1ccc(-n2c(SCC(=O)N3CCOCC3)nc3ccccc3c2=O)cc1 | n | x | n | n | n | n
CSc1ccc(CNC(=O)c2sc3ncnc(N(C)C4CCCCC4)c3c2C)cc1 | n | x | n | n | x | n
O=C1C=CC(=O)c2c(O)c(N3CCN(CCO)CC3)c(Cl)c(O)c21 | 50µM | x | x | u | x | x
O=C(CN1C(=O)CC(c2ccco2)Sc2ccccc21)Nc1ccc(OC(F)(F)F)cc1 (stereo unspecified) | n | x | n | n | x | n
Cc1[nH]n(-c2ccc([N+](=O)[O-])cc2)c(=O)c1C=NCCN1CCN(C(=O)c2ccc(Br)cc2)CC1 | n | x | u | n | n | n
O=C(O)CCCC(=O)NCc1c(Cl)cccc1Sc1ccc(Cl)cc1 | n | n | x | n | 79µM | n
O=C(O)c1cnn(-c2nc(-c3cccc([N+](=O)[O-])c3)cs2)c1C(F)(F)F | n | x | n[2.33 µM] | n | n | n
